Structures are written as SMILES. This is part of a sample that, as a whole, favours compounds with a hit. Of some 79,000 tested, about 15% had one in any assay. A number with no mark means an inactive call. Activity calls are given as the source filed them. Rule as the data show it: active = growth inhibition above about 70%; inactive = the rest.

Experiment [1] can be described thus: NCI Yeast Anticancer Drug Screen. Data for the rad50 strain (AID 155).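 Also: 0% = growth of vehicle-only cultures of the same strain.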 To be noted: S. cerevisiae rad50 strain growth inhibition; at 50.0 µM; hits give high values. In a few lines: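 Growth of the mutant yeast was measured after compound exposure and referenced to vehicle-treated cultures.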
Experiment [2] is described as follows: NCI Yeast Anticancer Drug Screen. Data for the mec2-1 strain (AID 157). Conditions: S. cerevisiae mec2-1 strain, at 50.0 µM, hits give high values. In short, it runs like this: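 Yeast mec2-1 mutant treated with compound. Readout: growth inhibition vs vehicle controls.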
The nature of experiment [3]: NCI Yeast Anticancer Drug Screen. Data for the sgs1 mgt1 strain (AID 161).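 Also: 0% = growth of cultures given vehicle only.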 Conditions: S. cerevisiae sgs1 mgt1 strain, at 50.0 µM, hits give high values. In a few lines: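 Genetically altered yeast, compound exposure, growth inhibition relative to vehicle.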
Experiment [4] can be described thus: NCI Yeast Anticancer Drug Screen. Data for the cln2 rad14 strain (AID 165).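 Also: 0% = growth equal to vehicle treated cultures.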 Conditions: S. cerevisiae cln2 rad14 strain, at 50.0 µM, hits give high values. In a few lines:
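cln2 rad14 yeast strain; compound exposure; growth inhibition read vs vehicle controls.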

Experiment [5] is described as follows: NCI Yeast Anticancer Drug Screen. Data for the bub3 strain (AID 167). To be noted: S. cerevisiae bub3 mutant strain, at 50.0 µM, hits give high values. In a few lines:
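Whole-cell yeast assay. The mutant strain was incubated with compounds, and growth inhibition was determined by comparison with vehicle-treated cells.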

Experiment [6] in a line: NCI Yeast Anticancer Drug Screen. Data for the mlh1 rad18 strain (AID 175). Conditions: S. cerevisiae mlh1 rad18 strain growth inhibition; at 50.0 µM; hits give high values. In short, it runs like this:
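Yeast w/ defined DNA-repair lesions; compound exposure; growth vs vehicle controls → % inhibition.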

In the case of `CCCCC(C(N)=O)C(C)(C)C(=O)O` (stereo not drawn), the growth inhibition in experiment [1] is -6%; in experiment [2], -0.45%; in experiment [3] it was 4.9%; in experiment [4] it was -21.2%; in experiment [5], 9.85%; in experiment [6], -1.75%.

Turning to `C#CCSC(=N)N`, the growth inhibition in experiment [1] was 5.4%; in experiment [2] it was -6.9%; in experiment [3], 8.9%; in experiment [4] it was 5.2%; in experiment [5], 8.8%; in experiment [6] it was 5.75%.

Consider `CCCNc1ncnc2c1ncn2C`, for which the growth inhibition in experiment [1] is 10.6%; in experiment [2] it was -15%; in experiment [3], -3.55%; in experiment [4], 7.65%; in experiment [5], 7.45%; in experiment [6], -4.65%.

As for `COc1ccc(CCNC(=O)C(Sc2ccccn2)c2ccccc2)cc1OC` (stereo not drawn), the growth inhibition in experiment [1] was 20.6%; in experiment [2] it was -29.4%; in experiment [3], 5.35%; in experiment [4], 23.1%; in experiment [5] it was 30.6%; in experiment [6] it was 27.8%.

In the case of `O=C(/C=C/c1ccccc1)Nc1ccc([N+](=O)[O-])cc1Cl`, the growth inhibition in experiment [1] was 4.75%; in experiment [2], 10.7%; in experiment [3], 12%; in experiment [4], -1.95%; in experiment [5], 26.2%; in experiment [6], 18.5%.

As for `CCCCCCCCCCCCCCCC1=NN(c2ccccc2)C(=O)C1N=Nc1ccccc1` (stereo not drawn), the growth inhibition in experiment [1] is 8.2%; in experiment [2], -8.95%; in experiment [3], -0.75%; in experiment [4], -10.2%; in experiment [5], -3.3%; in experiment [6] it was 2.05%.

Take `CCc1c(O)c2c(c(O)c1C(C)=O)C(=O)c1c(cc(O)c(C(=O)O)c1C(=O)O)C2=O`: the growth inhibition is -3.15% in experiment [1]; 9.8% in experiment [2]; 24.2% in experiment [3]; 10.2% in experiment [4]; 20.3% in experiment [5]; 12.8% in experiment [6].

On to `O=c1[nH]c(NCc2ccncc2)nc2nc[nH]c12`, for which the growth inhibition was 10.2% in experiment [1]; -3.8% in experiment [2]; -14.8% in experiment [3]; 3.1% in experiment [4]; -21.1% in experiment [5]; -52% in experiment [6].

As to `NC(=O)c1ccc([N+](=O)[O-])cc1`, the growth inhibition was 6% in experiment [1]; -5.15% in experiment [2]; 27.1% in experiment [3]; -24.8% in experiment [4]; -1.4% in experiment [5]; 15.3% in experiment [6].

`O=C1CCCC1C(=O)c1ccccc1.O=C1CCCC1C(=O)c1ccccc1.[Cu]` (stereo not drawn): the growth inhibition in experiment [1] was 70.9% (active); in experiment [2], 22.1%; in experiment [3], 88.5% (active); in experiment [4], 23.7%; in experiment [5] it was -2%; in experiment [6], 52.9%.

Regarding `Cc1ccccc1C1OC2=C(Nc3ccc([N+](=O)[O-])cc3N2)C1=O` (stereo not drawn), the growth inhibition in experiment [1] was 37.5%; in experiment [2], 21.4%; in experiment [3], 38%; in experiment [4] it was 20.2%; in experiment [5], 27.2%; in experiment [6] it was 45.6%.

For `CN(C)/C(=N/C(=O)Nc1ccccc1)SCc1ccccc1`, the growth inhibition was -10.5% in experiment [1]; -3.9% in experiment [2]; 0.45% in experiment [3]; -32% in experiment [4]; -9.1% in experiment [5]; -1.2% in experiment [6].

For `CCCCn1cnc2ccc(N)cc2c1=O`, the growth inhibition in experiment [1] was -1.7%; in experiment [2], 1.85%; in experiment [3] it was 15.3%; in experiment [4], -1.7%; in experiment [5] it was 16.2%; in experiment [6] it was 2%.

As to `CCOC(=O)c1ccc(N=Cc2ccc(N(CCC#N)S(=O)(=O)c3ccccc3)cc2C)cc1`, the growth inhibition in experiment [1] was -3.9%; in experiment [2], 15.1%; in experiment [3] it was -20%; in experiment [4], 6.95%; in experiment [5], 2.95%; in experiment [6], -3.95%.

`CN1CN(c2ccccc2)C2(CCN(c3nc4ccccc4s3)CC2)C1=O`: the growth inhibition in experiment [1] was -29.7%; in experiment [2], -6.1%; in experiment [3] it was -22.8%; in experiment [4], -18.4%; in experiment [5], 3.2%; in experiment [6], -17.1%.

With `CCCCC(O)C(=O)NCCC(=O)c1ccccc1` (stereo not drawn), the growth inhibition was -7.1% in experiment [1]; 5.95% in experiment [2]; 3.45% in experiment [3]; 22.9% in experiment [4]; 14.1% in experiment [5]; 20.4% in experiment [6].

As for `NS(=O)(=O)c1ccc(N2C(=O)C(=O)N(c3ccccc3)C2=S)cc1`, the growth inhibition in experiment [1] was -15.8%; in experiment [2], -11.9%; in experiment [3] it was -16.2%; in experiment [4] it was -39.4%; in experiment [5], -3.75%; in experiment [6], -20.5%.

Turning to `O=C(Cc1ccc(Cl)cc1)c1ccccc1Cl`, the growth inhibition in experiment [1] is 2.8%; in experiment [2] it was 2.75%; in experiment [3] it was -1%; in experiment [4], 1.7%; in experiment [5], -5.65%; in experiment [6], 4.4%.

As for `COc1cccc([B-]23OCC[N+]2(CNC(=O)c2ccccc2O)CCO3)c1` (stereo not drawn), the growth inhibition was 29.6% in experiment [1]; 2.95% in experiment [2]; 12.9% in experiment [3]; 6.75% in experiment [4]; -3.25% in experiment [5]; 19.4% in experiment [6].

Regarding `N=c1oc2cc(O)ccc2cc1C(=O)NCc1ccccc1`, the growth inhibition in experiment [1] is 17.8%; in experiment [2] it was 27.4%; in experiment [3], -2.9%; in experiment [4], 20.4%; in experiment [5], -8.25%; in experiment [6], -7.15%.

With `Nc1nc(Cl)cc(Nc2ccc3c(c2)CCC3)n1`, the growth inhibition was 15.2% in experiment [1]; 6.8% in experiment [2]; 26.5% in experiment [3]; 19.1% in experiment [4]; 23.6% in experiment [5]; -20.4% in experiment [6].

With `O=C(COc1ccc(Cl)cc1Cl)Nc1ccc(N=Nc2ccccc2)cc1`, the growth inhibition was -0.5% in experiment [1]; 7.55% in experiment [2]; -1.95% in experiment [3]; -3.65% in experiment [4]; -2.8% in experiment [5]; 19.9% in experiment [6].

On to `CCCCOC(=O)CCCCCCC/C=C/C1C=CC(CCCC)C(C#N)C1C#N` (stereo not drawn), for which the growth inhibition in experiment [1] was 1%; in experiment [2], -5.95%; in experiment [3] it was -25.1%; in experiment [4], -6.05%; in experiment [5] it was -4.3%; in experiment [6], -13.3%.

With `O=Cc1ccc(OC(=O)c2ccccc2)cc1`, the growth inhibition is -6.35% in experiment [1]; -25.6% in experiment [2]; 13.3% in experiment [3]; -13.3% in experiment [4]; -1.25% in experiment [5]; 3.95% in experiment [6].

Consider `CC(C)CN(CC(C)C)C(=S)[S-].CC(C)CN(CC(C)C)C(=S)[S-].[Zn]`, for which the growth inhibition was 54.5% in experiment [1]; 12.7% in experiment [2]; 55% in experiment [3]; 21.4% in experiment [4]; 4.65% in experiment [5]; 32.4% in experiment [6].

For `CCN(CC)CCn1c(C(C)(C)C)nc2ccccc21`, the growth inhibition in experiment [1] is -9.15%; in experiment [2], -20.8%; in experiment [3], -24.1%; in experiment [4], -6.25%; in experiment [5], -15.8%; in experiment [6] it was -10.9%.

Consider `CC(C)n1c(=O)nc(-c2ccccc2)c2cc3c(cc21)OCO3`, for which the growth inhibition is 27.3% in experiment [1]; 18.8% in experiment [2]; 51.4% in experiment [3]; 7% in experiment [4]; 47.9% in experiment [5]; 8.65% in experiment [6].

Regarding `O=c1c2cc([N+](=O)[O-])ccc2[nH]n1Cc1ccccc1Cl`, the growth inhibition in experiment [1] is -0.1%; in experiment [2] it was 12.3%; in experiment [3], -3.8%; in experiment [4], 14.9%; in experiment [5] it was 6.6%; in experiment [6], -4.45%.

Regarding `CC(C)c1ccc(OC(=N)c2ccccc2)cc1`, the growth inhibition in experiment [1] was 1.5%; in experiment [2], -7.35%; in experiment [3] it was -9.45%; in experiment [4], -3.95%; in experiment [5], 7.85%; in experiment [6], 3.6%.

With `COSCCCC(C)=O`, the growth inhibition was 25.5% in experiment [1]; 4% in experiment [2]; -5.15% in experiment [3]; 13.8% in experiment [4]; 6.55% in experiment [5]; 13.8% in experiment [6].

Take `CSc1nnn(C(C)(C)C)n1`: the growth inhibition in experiment [1] was 5.35%; in experiment [2], 6%; in experiment [3] it was -3.5%; in experiment [4] it was -15.9%; in experiment [5], -8.75%; in experiment [6] it was 8.8%.

Regarding `CN(C)Cc1cc(C(C)(C)C)cc(CNC2CCCCC2)c1O`, the growth inhibition in experiment [1] is -2.9%; in experiment [2], -6.45%; in experiment [3], -26.9%; in experiment [4] it was -6.4%; in experiment [5], -24.4%; in experiment [6], 19.9%.

Turning to `Oc1ccc(C(O)CNCCCCCCNCC(O)c2ccc(O)c(O)c2)cc1O` (stereo not drawn), the growth inhibition in experiment [1] was -17.2%; in experiment [2] it was 6.65%; in experiment [3], -2%; in experiment [4] it was 6.5%; in experiment [5] it was -1.45%; in experiment [6] it was -4.65%.

In the case of `Cn1c(C(=O)NN)cc2cc(OCc3ccccc3)ccc21`, the growth inhibition was 30.1% in experiment [1]; 5.75% in experiment [2]; 7.2% in experiment [3]; 4.55% in experiment [4]; 13.2% in experiment [5]; 2.4% in experiment [6].

Take `C=CCNC(=O)c1ccccc1OCC(=O)O`: the growth inhibition in experiment [1] is -12.7%; in experiment [2], -37.3%; in experiment [3], -8.75%; in experiment [4], -8.1%; in experiment [5], -29.1%; in experiment [6] it was 1.4%.

On to `Clc1ccc(C2SCCS2)c(Cl)c1`, for which the growth inhibition is 56.8% in experiment [1]; 28.2% in experiment [2]; 59.1% in experiment [3]; 31.8% in experiment [4]; 33.8% in experiment [5]; 38.5% in experiment [6].

`O=c1c2c(nc3n1CCC3)sc1c(O)c(Br)ccc12`: the growth inhibition in experiment [1] is -44.7%; in experiment [2], -26.6%; in experiment [3], -46.7%; in experiment [4] it was -25.1%; in experiment [5], -40%; in experiment [6], -52.1%.

`C(/C=C/C=C/Nc1ccc(N=Nc2ccccc2)cc1)=Nc1ccc(N=Nc2ccccc2)cc1`: the growth inhibition is -32.8% in experiment [1]; -38% in experiment [2]; -26.3% in experiment [3]; -1.65% in experiment [4]; -25.8% in experiment [5]; -30% in experiment [6].
